Screens deposited in PubChem BioAssay by National Center for Advancing Translational Sciences (NCATS).
MARV entry inh – Marburg virus entry inhibition | Marburg virus pseudotyped entry inhibition, cell reporter | Potency, µM (highest dose often 37.8 µM), hits mostly inhibitors | 300,000 tested, 1.8% active; calls by dose curve; tested in HEK293 cells
LASV entry inh – inhibitors of Lassa virus binding or cell entry; Lassa virus pseudotype entry inhibition, cell reporter; AID 540256; Potency, µM (highest dose often 37.9 µM), most hits filed as inhibitors; 300,000 tested, 1.2% active; calls by dose curve; tested in HEK293 cells; further: nearly all actives have a fitted effect of over 50% in size
CHX counter – affects cycloheximide protein synthesis inhibition readout, counter-screen; cell reporter, cycloheximide protein synthesis inhibition counterscreen; max response, %; 300,000 tested, 12% active; AID 2314; in the data active means max response mostly above about 13%, no sharp cut-off; inactive means mostly below about 14%; further: read at 38.3 µM for the half of the compounds with a filed dose
HCV inhibitor – blocks hepatitis C virus; 340,000 tested, 3.4% active; AID 651820; Huh7.5.1 HCVcc-Cre infection, luciferase reporter, 44 h; Potency, µM (titrated, usually from 41.8 µM), hits mostly inhibitors; active means well fitted inhibition curve with a large enough effect; inconclusive means small, poorly fitted or top-dose-only effect, or another doubt; inactive means no such curve, though single readings can be large or run the other way
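Whole-lifecycle infectious HCVcc-Cre system; cells 1,000/well, compound then virus (~0.5 moi) added 4 h after plating, 44 h culture. Luciferase read 15 sec following 15 min substrate incubation, room temp.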
Shiga inhibitor – Shiga toxin inhibition; 290,000 tested, 9.2% active; Vero cells, Shiga toxin protein synthesis inhibition reporter; inhibition, % at 38.7 µM; in the data active means inhibition mostly above about 28%, no sharp cut-off; inactive means mostly below about 43%
FMDV antiviral – foot and mouth disease virus antiviral activity | Potency, µM (doses to about 57.9 µM), most hits filed as inhibitors | AID 1159524 | 410,000 tested, 1.2% active | FMDV antiviral cell-based qHTS; calls by dose curve; tested in HEK293T cells; further: read-out not given here; nearly all actives have a fitted effect of over 45% in size
A number is an active result; - = inactive; ? = inconclusive; . = not tested or not shown; ! = a repeat was not active. A selection: hits, their analogues and other compounds. The true share with any hit is near 13%.

SMILES	MARV entry inh	LASV entry inh	CHX counter	HCV inhibitor	Shiga inhibitor	FMDV antiviral
O=C(O)CC(C(=O)N(c1ccccc1)c1ccccc1)N1CCOCC1 (centres undefined)	-	-	-	-	-	-
Cc1ccc(CCNC(=O)c2oc(=O)c3ccccc3c2-c2ccc(C)cc2)cc1	?	-	.	.	.	-
CCC(=O)Nc1ccc(NCc2ccc(-c3ccccc3)cc2)cc1	-	-	-	-	-	-
COc1cc(-c2cccc([C@H]3[C@@H]4C=CC[C@@H](C)[C@@H]4C(=O)N3Cc3ccccc3)c2)cc(OC)c1OC	.	.	-	10µM	-	-
O=C(Nc1ccc(Oc2ccccc2)nc1)C1CCCCN1Cc1ccc(OCCO)cc1 (centres undefined)	.	.	22	-	-	-
Cc1c(C)c2ccc(OCC(=O)c3ccccc3)cc2oc1=O	.	.	-	-	-	-
COc1ccc(C(=O)/C=C/Nc2ccc(S(=O)(=O)Nc3cccc(C(C)=O)c3)cc2)cc1	?	?	39	11µM	93	-
CCCc1ccc2oc(C(=O)N3CCN(CCC(N)=O)CC3)c(C)c2c1	?	-	-	-	-	-
CCOC(=O)c1cnc2ccc(C)cc2c1Sc1ccc(F)cc1	-	-	43	?	67	?
CN1C(=O)C(=O)/C(=C(/O)c2ccc(Br)cc2)C1c1cccc([N+](=O)[O-])c1 (centres undefined)	.	.	-	-	-	-
COc1ccc(C(C(=O)NCc2ccccc2)N(C(=O)c2snc(C(N)=O)c2N)C2CCCC2)cc1O (centres undefined)	?	-	-	-	-	-
COc1cc2ncnc(NCc3cccc(Cl)c3)c2cc1OC	.	.	-	?	-	-
COc1ccc(NC(=O)c2nnn(Cc3ccccc3C)c2N)c(OC)c1	-	-	.	.	.	-
C=CS(=O)(=O)c1ccc(Oc2ccc(S(=O)(=O)C=C)cc2)cc1	?	6.5µM	-	?	-	4µM
COc1ccc(C(=O)Nc2ccc3nc(C)sc3c2)cc1S(=O)(=O)N1CCOCC1	.	.	.	.	.	-
NCCc1c(-c2ccccc2)n(-c2ccccc2)c2ccccc12	13µM	-	-	11µM	-	-
COc1ccc(-c2cc(C(F)(F)F)nc(S(C)(=O)=O)n2)cc1	13µM!	23.1µM	-	?	-	20µM
COC(=O)c1ccc(NC(=S)NC(=O)C2CCC2)cc1	-	?	26	-	64	-
Cc1ccc(C(=O)Nc2cccc(-c3cn4ccccc4n3)c2)cc1	?	-	41	-	81	-
COc1cccc(-c2nc3ccc([N+](=O)[O-])cc3o2)c1	?	?	-	-	29	-
Cc1ccsc1/C=N/Nc1nc2ccccc2s1	?	?	70	?	146	-
CCOc1ccc(Nc2oc(-c3ccco3)nc2C#N)cc1	-	-	33	-	-	-
Cc1cccc(OCc2cc(-c3ccccc3)no2)c1C	.	.	48	-	86	-
CC1(C(=O)Nc2ccc3c(c2)OCCO3)CC1(Cl)Cl (centres undefined)	?	-	23.1	-	42.3	-
CSc1ccccc1C(=O)NCc1ccc(F)cc1	.	.	-	-	-	-
SMILES	MARV entry inh	LASV entry inh	CHX counter	HCV inhibitor	Shiga inhibitor	FMDV antiviral
COc1ccc(-c2nc3ccccn3c2Cl)cc1	?	3.5µM	41	?	-	?
Cc1ccc(S(=O)c2snnc2C)cc1 (centres undefined)	?	-	-	-	-	-
COc1ccc(C(=O)O)cc1S(=O)(=O)N1CCCc2ccccc21	.	.	-	-	-	-
O=C(NCc1ccccc1CN1CCCCC1)c1ccc(Cl)cc1N1CCCC1=O	.	.	.	-	.	-
Cn1nnnc1-c1cc(Br)ccc1NC(=O)c1ccccc1	-	-	-	-	-	-
O=C(CC(SCCO)c1ccc2c(c1)OCO2)c1ccco1 (centres undefined)	-	-	47.5	?	123.2	-
Cc1ccc(C(=O)Nc2ccc3c(c2)OCO3)cc1S(=O)(=O)N1CCCC1	-	-	46	?	45	-
Cc1cc(CSc2ccccc2)ccc1NC(=O)c1ccc(Cl)c([N+](=O)[O-])c1	-	-	-	7.94µM	-	-
Nc1ncc(N=Nc2cc(C(=O)O)ccc2Cl)s1	.	.	-	-	-	-
COc1cc(NC(=O)C2=C(C)OCCS2)c(Cl)cc1C(=O)NCCN(C)C	10µM	-	-	?	-	-
